# G9a inh: qHTS Assay for Inhibitors of Histone Lysine Methyltransferase G9a; 350,000 compounds, 8.8% hits; AID 504332, 2011; Histone-lysine N-methyltransferase EHMT2 (Homo sapiens), Q96KQ7; G9a H3K9 monomethylation, AlphaScreen, 2 h; Potency, µM (series often up to 102 µM), actives largely listed as inhibitors; also: nearly all actives have a fitted effect of over 75% in size
# Target sequence (Q96KQ7 913-1193 limits assumed): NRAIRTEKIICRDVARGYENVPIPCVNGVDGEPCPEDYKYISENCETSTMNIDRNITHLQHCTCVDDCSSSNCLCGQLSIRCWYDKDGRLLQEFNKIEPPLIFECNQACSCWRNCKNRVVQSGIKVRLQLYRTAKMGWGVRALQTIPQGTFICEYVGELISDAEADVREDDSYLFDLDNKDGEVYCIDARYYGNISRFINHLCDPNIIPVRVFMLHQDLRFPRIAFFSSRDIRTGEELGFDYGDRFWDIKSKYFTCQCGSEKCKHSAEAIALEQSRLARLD
#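 Using a bead-based AlphaScreen, monomethylated H3K9 product from 2 h room-temperature reactions (G9a 20 nM, peptide 500 nM, SAM 20 uM) was detected with 0.5 ug/mL rabbit anti-H3K9me1 antibody.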
# GLS inhibitor: qHTS for Inhibitors of Glutaminase (GLS); AID 624170, 2012; GLS enzymatic activity, qHTS titration; 410,000 compounds, 0.21% hits; Potency, µM (top dose mostly 45.5 µM), usual class: inhibitors
#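 Two-point fluorescence kinetic (t0, 30 min RT) for hKGA; glutamate detected via glutamate oxidase–HRP–Amplex Red. Substrate: 1 mM L-glutamine solution; buffer 45 mM KH2PO4, pH 8.2.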
# HP1b binding inh: HTS for Inhibitors of HP1-beta Chromodomain Interactions with Methylated Histone Tails; AlphaScreen HP1-beta / biotin-H3K9me3 peptide binding; Chromobox protein homolog 1 (Homo sapiens), P83916; Potency, µM (titrated, usually from 114 µM), hits mostly inhibitors; 390,000 compounds, 0.56% hits; also: nearly all actives have a fitted effect of over 70% in size
# Target sequence (P83916 whole entry, looked up): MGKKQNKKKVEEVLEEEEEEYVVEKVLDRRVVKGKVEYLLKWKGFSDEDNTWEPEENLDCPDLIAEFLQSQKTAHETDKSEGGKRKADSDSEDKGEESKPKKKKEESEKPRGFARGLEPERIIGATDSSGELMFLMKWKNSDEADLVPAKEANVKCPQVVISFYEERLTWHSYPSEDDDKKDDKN
#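 HP1-beta protein (50 nM final) preincubated 30 min at room temperature with biotinylated H3(1-18)K9me3 peptide (50 nM) in PBS pH 7.4, 0.01% Tween-20, then compound added for 30 min. AlphaScreen streptavidin donor/nickel chelate acceptor beads (10 ug/mL final), 30 min dark, luminescence read.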
# BAZ2B inh: qHTS Assay for Inhibitors of BAZ2B; Potency, µM (top dose mostly 114 µM), usual class: inhibitors; 360,000 compounds, 4.4% hits; AlphaScreen BAZ2B-H3K14Ac peptide displacement; AID 504333, 2011; also: nearly all actives have a fitted effect of over 60% in size
#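 BAZ2B (50 nM) with biotin-H3(5-23)K14Ac peptide (50 nM) in PBS pH 7.4, 0.01% Tween-20, preformed 30 min, then compound 30 min at room temperature; top concentration 110uM. AlphaScreen streptavidin donor/nickel chelate acceptor beads (10 ug/mL final), 20 min dark, signal read.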
# JMJD2A Tudor inh: qHTS Assay for Inhibitors of JMJD2A-Tudor Domain | 390,000 compounds, 4.4% hits | AID 504339, 2011 | AlphaScreen JMJD2A-Tudor / H3K4me3 peptide binding | Potency, µM (series often up to 114 µM), actives largely listed as inhibitors | Lysine-specific demethylase 4A (Homo sapiens), O75164; also: nearly all actives have a fitted effect of over 50% in size
# Numbers stand for hits; 0 = inactive; ? = inconclusive; - = no result shown; [ ] = remark or other dose. This is a sample that favours compounds with a hit; in the whole collection about 10% have one here. Calls follow the shape of the dose curve; as a rule, active = well fitted curve in the direction sought with a large enough effect; inconclusive = small, poorly fitted or top-dose-only effect, or another doubt; inactive = no such curve, though single readings can be large; an effect the other way counts as inactive or inconclusive.
SMILES,G9a inh,GLS inhibitor,HP1b binding inh,BAZ2B inh,JMJD2A Tudor inh
O=[N+]([O-])c1cccnc1Sc1ccc(Br)cc1,-,0,?,-,56µM
C=CCN1C(=O)/C(=C2/C(=O)N(CC(=O)O)c3ccccc32)S/C1=N/c1nccs1,0[2.33 µM],-,-,12.6µM,-
Cc1ccc(NC(=O)CSc2ccc3nnc(-c4ccccn4)n3n2)cc1,0,0,0,0,0
COc1ccc(-c2[nH]ncc2/C=N\NS(=O)(=O)c2ccccc2)cc1OC,50µM,0,0,0,0
O=C(CC1OC(=O)c2ccccc21)Nc1ccc(Cl)c(S(=O)(=O)N2CCCCC2)c1 (stereo not given),14µM,0,0,0,0
NS(=O)(=O)c1ccc(NC(=O)CN2CCN(S(=O)(=O)c3ccc(F)cc3)CC2)cc1,0,?,0,0,14µM
CC(=O)Nc1ccc(S(=O)(=O)N2CCC(C(=O)O)CC2)cc1,0,0,0,0,0
CCOc1ccc(OCCCCn2ccnc2)cc1,?,0,?,50µM,20µM
O=C(Nc1ccc2oc(-c3cccnc3)nc2c1)c1ccc(-c2ccccc2)o1,11µM,0,0,?,?
Cc1ccc(NC(=S)N(C)N)cc1Cl,32µM,0,0,?,0
Cc1ccc(N=Cc2sc(O)c3ccccc23)cc1,8.9µM,0,0,0,0
CCOc1ccc(Nc2nc(Cc3nnc(SCC(=O)O)o3)cs2)cc1,50.1µM,?,0,?,89.1µM
O=C(O)/C=C/c1ccc([N+](=O)[O-])o1,22.4µM,11.2µM,50.1µM,56.2µM,35.5µM
Cc1ccc(OCC(=O)Nc2ccc(O)c(C(=O)O)c2)cc1C,35µM,0,0,0,0
CCOC(=O)c1nnn(-c2nc(N3CCCC3)nc(N3CCCC3)n2)c1-c1ccccc1,0,0,0,0,79µM
CCN(CC(=O)Nc1ccc2c(c1)OCCO2)Cc1nc2cc(Cl)ccc2c(=O)[nH]1,0[12.7 µM],0,0,0,0
COc1ccc(/C=C/C(=O)Oc2cc(C)[nH]c(=O)c2[N+](=O)[O-])cc1OC,0,0,0,0,32µM
CC(C)CC(NC(=O)/C(=C\c1ccco1)NC(=O)c1ccco1)C(=O)O (stereo not given),32µM,0,0,0,0
Nn1c(=S)[nH]c2sc3c(c2c1=O)CCCC3,-,0,0,-,0
COc1ccccc1OCC(=O)NNC(=O)CCCC(=O)NNC(=O)COc1ccccc1OC,?,0,0,0,0
COc1ccc(-c2nnc3sc(CN4C(=O)c5ccccc5C4=O)nn23)cc1,35µM,0,0,0,0
COc1ccc(N(C)S(=O)(=O)c2cccc(C(=O)N3CCN(c4ccccc4)CC3)c2)cc1,?,0,0,0,0
O=C(NC(Nc1nc2ccc([N+](=O)[O-])cc2s1)(C(F)(F)F)C(F)(F)F)c1cccnc1,?,0,0,0,0
Fc1cccc(Cl)c1/C=N/n1c(-c2cccnc2)n[nH]c1=S,?,0,0,?,3.2µM
COc1cccc2[nH]c3c(N4CCC(C)CC4)ncnc3c12,0,0,0,-,0
SMILES,G9a inh,GLS inhibitor,HP1b binding inh,BAZ2B inh,JMJD2A Tudor inh
COc1ccc(NC(=O)C2CC(=O)N(c3cccc(C)c3C)C2)cc1 (stereo not given),0,0,0,0,0
Cc1ccsc1/C=N/Nc1cccc(C(=O)O)c1,45µM,0,0,0,0
COc1cccc(CN(C(=O)COc2ccccc2[N+](=O)[O-])C2CCS(=O)(=O)C2)c1 (stereo not given),0,0,0,0,?
COc1ccc2sc(N(CCN(C)C)C(=O)c3cc(Cl)sc3Cl)nc2c1,?,0,0,-,0
CCc1noc(C)c1C(=O)Nc1cc(S(=O)(=O)N2CCCCC2)ccc1N(C)C,?,0,0,0,0
COc1cccc(-n2c(SCC(=O)N3CCc4ccccc43)nnc2-c2c[nH]c3ccccc23)c1,0,0,0,0,0
N#Cc1cnc(SCC(=O)c2ccccc2)nc1N,12.6µM,0,0,0,0
Oc1ccc2c(ccc3[nH]cnc32)c1,50µM,0,0,0,0
CCOC(=O)C(C)Sc1nc(-c2ccco2)cc(C(F)(F)F)c1C#N (stereo not given),40µM,0,0,0,0
CCn1c(C)c(C2=CCN(S(=O)(=O)c3ccc(C)cc3)CC2)c2ccccc21,0,0,0,?,?
O=[N+]([O-])c1ccc2nc(NS(=O)(=O)c3ccc(Cl)cc3)sc2c1,14µM,0,0,?,0
Cc1ccc(NC(=O)COC(=O)CCc2ccc(S(=O)(=O)N3CCOCC3)cc2)cc1C,0,0,0,0,0
COc1ccc(CC(=O)Oc2ccc(Br)cc2F)cc1S(=O)(=O)N1CCOCC1,50.1µM,0,0,0,0
O=S(=O)(NC1CCCCC1Nc1ccccc1)c1ccccc1 (stereo not given),0,0,0,0,0
Cc1nn(C(C)C(=O)Nc2ccc3c(c2)OCO3)c(C)c1[N+](=O)[O-] (stereo not given),-,0,0,?,?
COc1ccccc1OCCCC(=O)Nc1ccc(N2CCOCC2)cc1,?,0,0,0,0
Cc1cc(-c2ccco2)c(C#N)c2nc3ccccc3n12,13µM,0,0,0,0
CC1CCCN(S(=O)(=O)c2ccc(C(=O)NC(C)c3ccccc3)cc2)C1 (stereo not given),18µM,0,0,0,0
CCC(c1nnnn1CCOC)N(Cc1cc2cc(C)c(C)cc2[nH]c1=O)CC1CCCO1 (stereo not given),?,0,0,0,0
COc1ccc(C(=O)Cn2c(C)nc([N+](=O)[O-])c2Br)cc1,0,0,0,0,0
Nc1ccc2c(c1)OC1(CCCC1)O2,35µM,?,0,40µM,45µM
Cc1ccc2nc(-c3ccc(NC(=O)CCN4C(=O)c5ccccc5C4=O)cc3)sc2c1,45µM,0,0,0,0
O=C(O)c1n[nH]c2c1CC(C1CCCCC1)CC2 (stereo not given),0[2.33 µM],0,0,71µM,0
NC(=O)c1sc2nc(N3CCCCC3)c3c(c2c1N)CCCC3,35.5µM,0,0,?,0
Cc1cc(C)cc(NC(=O)CN2C(=O)NC(Cc3c[nH]c4ccccc34)C2=O)c1 (stereo not given),-,0,0,-,0
SMILES,G9a inh,GLS inhibitor,HP1b binding inh,BAZ2B inh,JMJD2A Tudor inh
COC(=O)Nc1ccc(S(=O)(=O)N(CCO)CC(F)(F)C(F)F)cc1,0,0,0,0,0
CCOC(=O)N1CCN(C(=O)c2ccc3[nH]c(C)c(C)c3c2)CC1,-,0,0,-,0
CC(C)c1ccc(/C=C/C(=O)NCc2ccc(S(N)(=O)=O)cc2)cc1,?,0,0,0,0
CCOC(=O)C1CC(=O)c2cc(OC)c(OC)cc2C1 (stereo not given),0[2.33 µM],0,0,0,0
CC(=O)Nc1ccc2c(CSc3nnc(-c4cccnc4)n3-c3ccc(C)cc3C)cc(=O)oc2c1,8.9µM,0,0,?,0
CCN1CCN(S(=O)(=O)c2ccc(Cl)c(C(=O)NC(C)(C)C)c2)CC1,0,0,0,0,0

# High-throughput results: PubChem BioAssay, National Center for Advancing Translational Sciences (NCATS)
